Measurements reported in PubChem BioAssay (NCI).
This is part of a sample that, as a whole, favours compounds with a hit. Of some 83,000 tested, about 20% had one in any assay.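 Values shown are percent growth following 48 h exposure of cells in 96-well plates to a single concentration of compound; below 10 was considered active.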 Unmarked numbers belong to inactive results. Active and inactive are the calls of the source.

Assays:
Assay in all cases: NCI-60 one-dose screen, 48 h (100 = growth as untreated, 0 = no growth, -100 = all killed)
SK-MEL-2 melanoma = settings: 10 µM unless noted
EKVX NSCLC = settings: 10 µM
SN12C renal = settings: 10 µM unless noted
UO-31 renal = settings: 10 µM unless noted
TK-10 renal = settings: 10 µM unless noted
ACHN renal = settings: 10 µM unless noted
CCRF-CEM leukemia = settings: 10 µM
MOLT-4 leukemia = settings: 10 µM unless noted
SR leukemia = settings: 10 µM unless noted
RPMI-8226 leukemia = settings: 10 µM unless noted
OVCAR-8 ovarian = settings: 10 µM unless noted
OVCAR-5 ovarian = settings: 10 µM unless noted
OVCAR-4 ovarian = settings: 10 µM unless noted
SK-OV-3 ovarian = settings: 10 µM unless noted
IGROV1 ovarian = settings: 10 µM unless noted
OVCAR-3 ovarian = settings: 10 µM unless noted
HS 578T breast = settings: 10 µM unless noted
NCI/ADR-RES ovarian = settings: 10 µM unless noted
CAKI-1 renal = settings: 10 µM unless noted
A498 renal = settings: 10 µM unless noted

Structure (SMILES) | growth (SK-MEL-2 melanoma) | growth (EKVX NSCLC) | growth (SN12C renal) | growth (UO-31 renal) | growth (TK-10 renal) | growth (ACHN renal) | growth (CCRF-CEM leukemia) | growth (MOLT-4 leukemia) | growth (SR leukemia) | growth (RPMI-8226 leukemia) | growth (OVCAR-8 ovarian) | growth (OVCAR-5 ovarian) | growth (OVCAR-4 ovarian) | growth (SK-OV-3 ovarian) | growth (IGROV1 ovarian) | growth (OVCAR-3 ovarian) | growth (HS 578T breast) | growth (NCI/ADR-RES ovarian) | growth (CAKI-1 renal) | growth (A498 renal)
COc1ccc(-c2nc(SCC(C)C)nc(Nc3ccc(C(=O)O)cc3)c2C#N)cc1 | 57.9% | 90.7% | 102% | 92.9% | 88.5% | 89.5% | 89.2% | 82.7% | 82.5% | 60.8% | 97.1% | 104% | 87.1% | 113% | 109% | 86.6% | 99.1% | 94.6% |  | 
CC(=O)OCC(=O)[C@@]1(O)[C@H](C)C[C@H]2[C@@H]3C=C(C)C4=Cc5c(cnn5-c5ccc(F)cc5)C[C@]4(C)[C@H]3[C@@H](O)C[C@@]21C | 22.5% | 28.5% | 40.5% | 3.92% (active) | 19.7% | 13.5% | 6.74% (active) | 1.22% (active) | 0.104% (active) | -16.8% (active) | 32.7% | 16.9% | 38.8% | 23.9% | 16% | -20% (active) |  | 18.6% |  | 
CCCCCCCCCCCCCCCCCC1=NCCN1CCNC(C)=O | 111% | 80% | 104% | 83.2% |  | 91.4% | 40.3% | 62.6% | 19.3% | 91% | 98.2% | 91.7% | 95.2% | 107% | 91.1% | 94.7% | 110% | 98.2% | 87.6% | 78.4%
CC1=C(C)C[C@]2(C(=O)O[C@H]3CCCC[C@@H]32)[S@](=O)C1 | 86.3% | 109% | 102% | 91.2% | 89.7% | 120% | 105% | 105% | 92.3% | 111% | 105% | 114% | 106% | 110% | 113% | 107% | 107% | 104% |  | 
Oc1ccccc1/C=N/N=C/c1c(O)ccc2ccccc12 | 92.4% | 72.1% | 85.1% | 42.9% |  | 80% | 7.8% (active) | 57.7% | 55.4% | 96.6% | 80.6% | 102% | 85.4% | 90.8% | 47.9% | 80.5% | 101% | 92.5% | 91.6% | 123%
NC(=O)CC(NC(=O)COc1ccc(Cl)cc1Cl)C(=O)O (stereo unspecified) | 104% | 111% | 101% | 95.6% |  | 109% | 105% | 104% | 115% | 117% | 105% | 105% | 112% | 110% | 109% | 106% | 107% | 112% | 101% | 88%
CCCC(=O)Nc1ccccc1C(=O)O | 100% | 96.4% | 109% | 91.3% | 92.3% | 108% | 104% | 98.6% | 93.1% | 109% | 91.1% | 99.5% | 101% | 104% | 110% | 94.7% | 102% | 96.3% |  | 
N/C(=N\O)c1ccncc1 | 100% | 98.9% | 106% | 88% | 95.8% | 103% | 106% | 114% | 108% | 110% | 102% | 102% | 103% | 106% | 105% | 105% | 110% | 102% |  | 
CCOC(=O)CCCCCCCCC(=O)OCC | 112% | 118% | 102% | 95.7% |  | 113% | 107% | 95.2% | 106% | 108% | 106% | 112% | 111% | 106% | 105% | 106% | 110% | 101% | 105% | 93.9%
CC(=O)CCS(=O)c1ccccc1 (stereo unspecified) | 97.1% | 106% | 98.6% | 85.8% | 89% | 112% | 101% | 98.3% |  | 104% | 104% | 108% | 106% | 110% | 105% | 101% | 98.4% | 99.1% |  | 
CCCCCCNC(=O)Oc1ccc(/C(=C(/C)Cc2ccc(OC)cc2)c2ccc(OCCN3CCCCC3)cc2)cc1 | 101% | 81.9% | 80.1% | 58.5% | 89.8% | 99.5% | 72% | 69.3% | -0.659% (active) | 76.5% | 81.2% | 90.5% | 81% | 88.8% | 95.1% | 93.9% | 80% | 86.3% |  | 
Ic1ccc(SSc2ccc(I)cc2)cc1 | 105% | 99.9% | 71.3% | 60.5% | 84.4% | 113% | 17% | 32% | 60.6% | 95.6% | 92.6% | 114% | 99.7% | 113% | 82.4% | 102% | 96.9% | 101% |  | 
Cc1cc(CSc2ccc(Cl)cc2)ccc1N | 99.7% | 85.8% | 42% | 29.4% |  | 102% | 3.59% (active) | 49.7% | 93.5% | 15.5% | 99.8% | 99.6% | 96.9% | 106% | 86% | 97.6% |  | 95% | 95.1% | 99.7%
CCC(C)C1NC(=O)C(CC(C)C)NC(=O)C(C)NC(=O)C(C(C)C)NC(=O)C(CCCCN)NC(=O)C(CC(C)C)NC(=O)C(C(C)C)NC(=O)[C@H](C)NC(=O)C(C(C)CC)NC(=O)C(CCCN=C(N)N)NC(=O)C(CCCCN)NC(=O)C(CCCN=C(N)N)NC(=O)C(CCCCN)NC(=O)C([C@H](C)CC)NC(=O)C(CCCCN)NC1=O (stereo partly specified) | 37.3% | 15.3% | 10.9% | 21.8% |  | 3.41% (active) | 8.98% (active) | -6.28% (active) | 2.37% (active) | -35.5% (active) | 11.7% | 52.6% | 18.4% | 10.4% | 12.4% | 8.18% (active) | 38.9% | 29.3% | 8.2% (active) | 20.8%
C=CCNC(=S)NNc1ccc([N+](=O)[O-])cn1 | 94.4% | 99.9% | 100% | 83.7% | 104% | 104% | 71.2% | 99.4% | 98.3% | 101% | 111% | 95.6% | -92.2% (active) | 104% | 102% | 98.7% | 105% | 95.9% |  | 
COc1ccc(OC)c(Cn2cc3c(c2)-c2oncc2CC3)c1 | 45% | 42% | 45.9% | 41.9% |  | 55.8% | 16% | 28.7% | 22.7% | 42.5% | 55.5% | 58.1% | 69.1% | 11.6% | 31.2% | -4.75% (active) | 19.2% | 1.37% (active) | 12.5% | 24.2%
N=c1c2c(=O)n3c(nc2nc2sc4ccc(Cl)cc4n12)-c1ccccc1Sc1ccccc1-3 | 7.77% (active) | 9.46% (active) | 21.4% | -5.37% (active) |  | 14.7% | 12.5% | 8.17% (active) | 5.86% (active) | 7.72% (active) | 19.8% | 48.2% | 0.243% (active) | 19.5% | 2.34% (active) | 20.9% | 35.1% | 12.3% | 6.62% (active) | 47.1%
